# In the supplement of paper PMC6555819:
# Assays:
# Test in all cases: PBM binding z-score (relative to random genomic background probes); higher = stronger binding; sequences stand for … in GC…GCGATTGACAGCGTAGAATGAAGG
# [1] = system: FXR:RXRa (NR concentration 270 nM, RXRa partner concentration 90 nM)
# Summary of the method: (§1)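 Ligand-free nuclear receptor dimers were applied to custom Agilent 4×180K protein-binding microarrays whose double-stranded probes carried direct-repeat seeds, single-nucleotide variants, half-site ablations and random human genomic background sequences in 34-nt variable regions. Incubation lasted 1 h. Binding z-scores were computed against the random background probes from regression-normalized fluorescence.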
# [2] = system: LXRa:RXRa (NR concentration 270 nM, RXRa partner concentration 90 nM)
# Summary of the method: as §1
# [3] = system: LXRa homodimer (NR concentration 270 nM)
# Summary of the method: as §1
# [4] = system: LXRb:RXRa (NR concentration 270 nM, RXRa partner concentration 90 nM)
# Summary of the method: as §1
# [5] = system: LXRb homodimer (NR concentration 270 nM)
# Summary of the method: as §1
# [6] = system: PPARa:RXRa (NR concentration 270 nM, RXRa partner concentration 90 nM)
# Summary of the method: as §1
# [7] = system: PPARg:RXRa (NR concentration 180 nM, RXRa partner concentration 90 nM)
# Summary of the method: as §1
# [8] = system: PPARg:RXRa 270nM:90nM, anti-RXR (NR concentration 270 nM, RXRa partner concentration 90 nM)
# Summary of the method: as §1
# [9] = system: PPARg:RXRa 30nM:10nM, anti-RXR (NR concentration 30 nM, RXRa partner concentration 10 nM)
# Summary of the method: as §1
# [10] = system: PPARg:RXRa 90nM:30nM, anti-RXR (NR concentration 90 nM, RXRa partner concentration 30 nM)
# Summary of the method: as §1
# [11] = system: PPARg:RXRa DBDmut IVT, anti-RXR (DBD mutation: RXRa K156A/R161A, NR concentration 270 nM, RXRa partner concentration 90 nM)
# Summary of the method: as §1
# [12] = system: PPARg:RXRa IVT, anti-PPARg (NR concentration 270 nM, RXRa partner concentration 90 nM)
# Summary of the method: as §1
# [13] = system: PPARg DBDmut:RXRa IVT, anti-PPARg (DBD mutation: PPARg1 K132A/R137A, NR concentration 270 nM, RXRa partner concentration 90 nM)
# Summary of the method: as §1
# [14] = system: PPARg DBDmut IVT, anti-PPARg (DBD mutation: PPARg1 K132A/R137A, NR concentration 270 nM)
# Summary of the method: as §1
# [15] = system: PPARg homodimer (NR concentration 180 nM)
# Summary of the method: as §1
# [16] = system: PXR:RXRa (NR concentration 270 nM, RXRa partner concentration 90 nM)
# Summary of the method: as §1
# [17] = system: PXR homodimer (NR concentration 270 nM)
# Summary of the method: as §1
# [18] = system: RARa:RXR (NR concentration 270 nM, RXRa partner concentration 90 nM)
# Summary of the method: as §1
# [19] = system: RARa homodimer (NR concentration 270 nM)
# Summary of the method: as §1
# [20] = system: RARb:RXRa (NR concentration 270 nM, RXRa partner concentration 90 nM)
# Summary of the method: as §1
Sequence,PBM binding z-score [1],PBM binding z-score [2],PBM binding z-score [3],PBM binding z-score [4],PBM binding z-score [5],PBM binding z-score [6],PBM binding z-score [7],PBM binding z-score [8],PBM binding z-score [9],PBM binding z-score [10],PBM binding z-score [11],PBM binding z-score [12],PBM binding z-score [13],PBM binding z-score [14],PBM binding z-score [15],PBM binding z-score [16],PBM binding z-score [17],PBM binding z-score [18],PBM binding z-score [19],PBM binding z-score [20]
GATACAGGGTCAAGGCCAGAGTTCGCGTATTGAT,6.64,4.34,0.289,3.72,-0.198,5.66,5.99,5.93,2.4,4.93,2.6,3.98,0.606,-0.0978,2.3,5.07,1.99,5.07,1.32,4.49
TCTAGCAGGCTAGAGGGTCACTCAAGAGGTACGG,1.01,0.938,-0.529,0.868,-1.08,2.4,1.05,2,1.9,1.98,0.497,0.41,-0.174,-0.574,0.731,1.48,-0.354,2.02,-0.017,1.93
ATCGAAAGGTCGAGGTGAGTAGAGAGAAAGGGAA,4.27,3.47,0.0492,2.46,0.462,4.49,3.29,3.59,1.45,2.36,0.416,2.34,1.55,0.427,1.76,2.19,0.327,3.31,1.21,4.11
ACTATTAGTTAAGACGAGGGCAACCGATAGGTTG,0.44,0.122,0.165,0.211,0.232,0.271,0.646,-0.109,-0.17,-0.186,-0.356,0.422,0.81,0.924,0.44,0.642,0.645,0.641,1.02,0.967
TAGCCTAGGTAATTCAGGGGCCAGTATAGAAAGC,-0.449,-0.444,-0.517,-0.109,-0.53,-0.0424,0.145,-0.169,-0.327,-0.103,-0.0164,0.234,0.0188,-0.116,-0.334,-0.507,-0.545,-0.256,-0.299,0.0227
AGAATGAGGGCAATGAGTTGATAGCACGGGTGGC,0.728,0.505,-0.515,-0.0914,-0.286,1.91,1.79,1.42,0.0297,0.697,4.59,3.33,0.634,0.0242,0.0668,1.89,5.25,0.357,0.124,2.04
CGTCCAAGGTCAGAGGGGTCAGTGAATGCCGAGT,6.36,4.81,1.33,4.54,0.592,5.12,4.33,4.71,1.43,3.39,2.84,3.28,-0.262,0.193,5.46,6.03,9.87,6.26,2.33,5.24
TAGCCTAGGTCAGAACGGGCCAGTATACGCTATA,1.13,0.618,-0.471,0.47,-0.65,1.31,0.763,0.742,-0.161,0.153,0.749,1.5,-0.735,-1.15,0.155,0.457,-0.462,0.873,-0.513,2.75
CAAACTAGGTCATGGTCAAAGTCGGTTTGTGCCA,3.73,2.64,0.245,1.94,0.0742,4.74,8.15,6.86,4.7,6.63,8.43,8.57,2.9,1.82,2.21,1.75,-0.231,2.44,0.58,4.01
TCTTATAGATCAACAGGAGGTTAAGAAAGATCGA,0.826,1.6,0.457,1.36,0.165,1.6,0.533,2.08,3.48,2.93,2.24,0.332,0.51,0.867,0.452,0.958,0.0264,1.46,0.64,0.877
GCGACTGGGGCAAAGCAGGTTACCGTAAGGTTGG,-0.0896,0.23,-0.658,0.135,-1.45,1.51,0.866,1.45,-0.363,0.645,4.2,3.74,-0.21,-0.572,0.239,0.503,-0.648,1.73,-1.1,0.922
GCGACTGGGGCAAAGGAGGTTACCATAAGGTTGG,1.77,1.09,-0.0421,0.882,-0.261,2.06,3.15,3.93,1.89,3.87,4.69,3.76,-0.0461,-0.579,1.05,1.54,-0.167,1.41,-0.0952,1.26
CCTTGCGGGTCAAGGTTATAGCACGGGTGGTACG,4.66,3.22,0.11,2.6,-0.432,4.96,5.05,5.18,2.05,4.21,3.71,5.26,-0.0608,-0.506,2.01,2.93,0.309,3.7,0.296,3.82
CCTACTGGGCCAAAAACGTCATTGATGCCGATAA,-0.178,-0.282,-0.294,-0.357,-0.478,0.119,0.525,1.02,-0.141,0.509,2.89,2.22,-0.472,-0.737,0.2,-0.35,-0.449,-0.17,-0.624,-0.163
CCTGCTAGGTCAGGGTCAGCTAATCTACAGTATG,3.6,2.42,-0.231,2.55,-0.944,3.92,2.82,3,0.682,1.83,3.18,3.55,-0.395,-0.875,0.967,2.73,-0.26,3.48,0.175,4.42
TTACCAAGGTGGAGGTCGTTGATCCCTCTGTAGA,1.68,1.96,0.12,1.66,-0.0737,1.7,0.691,2.12,0.972,1.4,-0.0945,0.927,-0.0829,0.467,0.494,1.37,-0.028,1.58,-0.0306,0.92
TAGCCTAGGACATTGGGCCAGTATAGTACGCATC,-0.399,-0.701,-0.544,-0.775,-0.541,-0.477,0.608,-0.283,-0.241,-0.224,-0.0779,0.309,-0.136,-0.693,-0.568,-0.674,-0.291,-0.557,-0.0644,-0.123
TCATATAGGTAAACAGGTCAAAGTCCGTAAGTTA,2.74,3.19,2.04,3.12,0.433,4.55,5.08,5.37,4.97,5.43,5.17,5.48,3.64,1.86,2.44,2.77,0.953,3.52,1.47,2.8
ATCGATAGGTCGAAGGTGAGTATACCCACCCGAA,0.952,0.85,-0.301,0.557,-0.268,2.9,4.53,5.41,3.58,5.43,-0.27,1.54,0.544,-0.0222,0.323,0.78,0.0246,2.02,-0.0833,1.76
TAGCCTAGGTCAGATCGGGCCCGTATACGCTATA,1.58,1.2,-0.271,0.916,-0.19,1.67,0.67,0.657,-0.472,0.0407,0.295,1.06,-0.496,-0.614,-0.129,0.189,-0.808,1.16,-0.649,3.02
ATATCTAGGTAAGACTCAGTTCAGTGAAGAACGC,0.211,0.372,0.425,0.221,0.484,1.35,1.55,1.27,0.124,0.928,5.77,4.56,2.06,1.25,0.747,0.999,1.25,0.287,1.13,0.401
TCGAGTAGGTTAGGGTCATTCAGAATGGCGTCGA,4.57,3.41,0.537,3.62,-0.146,4.66,3.15,4.16,2.2,3.52,2.47,2.77,-0.28,0.496,2.22,4.55,2.03,5.08,0.43,3.08
CGAACTAGGTCATCCAAGACAGTGAATACATTGA,4.2,2.37,0.551,2.26,0.197,4.78,8.08,6.67,4.23,5.9,8.33,8.19,3.65,2.15,1.93,1.67,0.36,2.67,1.01,3.95
CGTCCTAGGTCATAGGAGGTCAGTGAAGACAGAT,5.53,6.34,3.87,5.18,0.0467,4.91,3.72,4.05,1.4,3.09,3.43,4.34,-0.339,-0.4,2.53,6.01,1.28,4.21,1.08,4.6
TCATATTGGTAAACAGGTGAAAGTCCGTAAGTTA,1.17,0.929,0.49,1.15,0.247,1.66,0.821,2.67,4.04,3.3,2.2,1.5,0.411,1.32,1.25,1.03,0.511,1.35,1.38,0.73
ACTAGCAGGCCAAGTCTGGGTCACTCAAACAAAG,0.226,0.263,0.0484,0.796,-1.12,2.38,0.901,1.28,0.18,0.56,2.25,3.03,-0.209,-0.38,0.811,0.664,-0.106,1.59,-0.573,1.75
ACAGACAGGAGATGAAGGTAACTCAGGCTATCAT,0.323,0.193,0.173,0.229,0.489,0.00739,0.816,0.278,0.594,0.135,-0.00945,-0.0699,1.32,0.405,0.572,0.128,0.841,0.204,0.797,0.539
CCGACTGGGGCAAGGATACCATAACGCACAGCCA,-0.419,-0.243,-0.0407,-0.588,-1.01,0.158,1.6,1.16,-0.149,0.515,2.53,2.44,-1.12,-0.391,0.238,-0.678,-0.593,-0.387,0.23,0.558
